# According to PMC11062922 (Nature Chemical Biology, 2023):
# How the values were obtained:
# PIP4K2C = test system: PIP4K2C; design: species or system human, MV4-11 + K-562 + COLO205 + SK-N-BE2 + OVCAR-8; conditions: read-out: apparent Kd; compound concentrations: 100 nM and 1000 nM (sheet 'Samples'), CATDS: 1; n = 1
# STK26 = test system: STK26; design: species or system human, MV4-11 + K-562 + COLO205 + SK-N-BE2 + OVCAR-8; conditions: read-out: apparent Kd; compound concentrations: 100 nM and 1000 nM (sheet 'Samples'), CATDS: 0.52714165558765103; n = 1
# PRKX;PRKY = test system: PRKX;PRKY; design: species or system human, MV4-11 + K-562 + COLO205 + SK-N-BE2 + OVCAR-8; conditions: read-out: apparent Kd; compound concentrations: 100 nM and 1000 nM (sheet 'Samples'), CATDS: 0.167379705383528; n = 1
# SMC4 = test system: SMC4; design: species or system human, MV4-11 + K-562 + COLO205 + SK-N-BE2 + OVCAR-8; conditions: read-out: apparent Kd; compound concentrations: 100 nM and 1000 nM (sheet 'Samples'), CATDS: 0.57123951593094102; n = 1
# RABL3 = test system: RABL3; design: species or system human, MV4-11 + K-562 + COLO205 + SK-N-BE2 + OVCAR-8; conditions: read-out: apparent Kd; compound concentrations:100 nM and 1000 nM (sheet 'Samples'); n = 1
# TGFBR1 = test system: TGFBR1; design: species or system human, MV4-11 + K-562 + COLO205 + SK-N-BE2 + OVCAR-8; conditions: read-out: apparent Kd; compound concentrations:100 nM and 1000 nM (sheet 'Samples'); n = 1
# TNIK = test system: TNIK; design: species or system human, MV4-11 + K-562 + COLO205 + SK-N-BE2 + OVCAR-8; conditions: read-out: apparent Kd; compound concentrations:100 nM and 1000 nM (sheet 'Samples'); n = 1
# PRKG1 = test system: PRKG1; design: species or system human, MV4-11 + K-562 + COLO205 + SK-N-BE2 + OVCAR-8; conditions: read-out: apparent Kd; compound concentrations:100 nM and 1000 nM (sheet 'Samples'); n = 1
# SMC2 = test system: SMC2; design: species or system human, MV4-11 + K-562 + COLO205 + SK-N-BE2 + OVCAR-8; conditions: read-out: apparent Kd; compound concentrations: 100 nM and 1000 nM (sheet 'Samples'), CATDS: 0.46661242360410599; n = 1
# RET = test system: RET; design: species or system human, MV4-11 + K-562 + COLO205 + SK-N-BE2 + OVCAR-8; conditions: read-out: apparent Kd; compound concentrations:100 nM and 1000 nM (sheet 'Samples'); n = 1
# PRKCZ = test system: PRKCZ; design: species or system human, MV4-11 + K-562 + COLO205 + SK-N-BE2 + OVCAR-8; conditions: read-out: apparent Kd; compound concentrations:100 nM and 1000 nM (sheet 'Samples'); n = 1
# PTK2 = test system: PTK2; design: species or system human, MV4-11 + K-562 + COLO205 + SK-N-BE2 + OVCAR-8; conditions: read-out: apparent Kd; compound concentrations: 100 nM and 1000 nM (sheet 'Samples'), CATDS: 1; n = 1
# STK10 = test system: STK10; design: species or system human, MV4-11 + K-562 + COLO205 + SK-N-BE2 + OVCAR-8; conditions: read-out: apparent Kd; compound concentrations: 100 nM and 1000 nM (sheet 'Samples'), CATDS: 0.394091035560725; n = 1
# PRKCQ = test system: PRKCQ; design: species or system human, MV4-11 + K-562 + COLO205 + SK-N-BE2 + OVCAR-8; conditions: read-out: apparent Kd; compound concentrations: 100 nM and 1000 nM (sheet 'Samples'), CATDS: 1; n = 1
# PRKAG1 = test system: PRKAG1; design: species or system human, MV4-11 + K-562 + COLO205 + SK-N-BE2 + OVCAR-8; conditions: read-out: apparent Kd; compound concentrations:100 nM and 1000 nM (sheet 'Samples'); n = 1
# PRKAG2 = test system: PRKAG2; design: species or system human, MV4-11 + K-562 + COLO205 + SK-N-BE2 + OVCAR-8; conditions: read-out: apparent Kd; compound concentrations:100 nM and 1000 nM (sheet 'Samples'); n = 1
# SIK2 = test system: SIK2; design: species or system human, MV4-11 + K-562 + COLO205 + SK-N-BE2 + OVCAR-8; conditions: read-out: apparent Kd; compound concentrations: 100 nM and 1000 nM (sheet 'Samples'), CATDS: 1; n = 1
# DJA1 = test system: T1, DJA1; conditions: read-out: apparent Kd; compound concentrations:100 nM and 1000 nM (sheet 'Lestaurtinib' of Supplementary Table 1),run:Lestaurtinib_02482_R2,Plate:MR011; n = 1
# T1 construct: gene DNAJA1
# PIK3CG = conditions: read-out: apparent Kd; compound concentrations:100 nM and 1000 nM (sheet 'Lestaurtinib' of Supplementary Table 1),run:Lestaurtinib_02487_R1,Plate:MR012; n = 1
# PIM1 = conditions: read-out: apparent Kd; compound concentrations:100 nM and 1000 nM (sheet 'Lestaurtinib' of Supplementary Table 1),run:Lestaurtinib_02487_R1,Plate:MR012; n = 1
compound,measurement,setting,value
COc1cc(Nc2nccc(N3CCC(NC(=O)C(C)c4ccc(Cl)cc4)C3)n2)cc(OC)c1OC (centres unmarked) [GSK1379757A],potency estimated from few doses,PIP4K2C,1640 nM
Cn1ccc(-c2cccc(Nc3ccnc4cc(-c5nccs5)ccc34)c2)n1 [GW525701_KCGS],potency estimated from few doses,STK26,1370 nM
CC1=C(C(=O)Nc2cc3cn[nH]c3cc2F)C(c2ccc(C(F)(F)F)cc2)CC(=O)N1 (centres unmarked) [GSK429286A],potency estimated from few doses,PRKX;PRKY,2000 nM
CCCNC(=O)Nc1ccc(N(C)c2ccnc(NC3CC3)n2)cc1 [GW818933X],potency estimated from few doses,SMC4,1120 nM
Cc1cccc(-c2n[nH]cc2-c2ccc3ncccc3n2)n1 [GW786460X],potency estimated from few doses,RABL3,1260 nM
same,potency estimated from few doses,TGFBR1,1.39 nM
same,potency estimated from few doses,TNIK,1720 nM
CCn1c(-c2nonc2N)nc2cnc(Oc3cccc(NC(=O)c4ccc(N(C)C)cc4)c3)cc21 [GSK248233A],potency estimated from few doses,PRKG1,227 nM
N#Cc1ccc(C(=O)c2cnn(-c3ccc(F)cc3)c2N)cc1 [RO1153198-000],potency estimated from few doses,SMC2,2040 nM
Cl.O=C(Nc1ccc(Oc2ccc3[nH]c(NC(=O)c4ccccc4)nc3c2)cc1)Nc1cc(C(F)(F)F)ccc1F [GW709042A],potency estimated from few doses,RET,1420 nM
O=C(Nc1n[nH]c2cc(-c3cccs3)ccc12)C1CC1 [SB-731284],potency estimated from few doses,PRKCZ,1850 nM
COc1cc2c(cc1Nc1nc(Nc3cccc(F)c3C(N)=O)c3cc[nH]c3n1)N(C(=O)CN1CCN(C(C)C)CC1)CC2 [GSK1751853A],potency estimated from few doses,PTK2,1210 nM
COc1cc2ncn(-c3cc(OCC4CCCO4)c(C(N)=O)s3)c2cc1OC (centres unmarked) [GSK204607A],potency estimated from few doses,STK10,614 nM
CO/N=C(\c1ccccc1)c1cnn(-c2ccccc2)c1N [RO1163374-000],potency estimated from few doses,PRKCQ,2210 nM
COc1ccccc1-c1ccc2c(NC(=O)C3CC3)n[nH]c2n1 [SB-711239],potency estimated from few doses,PRKAG1,1190 nM
same,potency estimated from few doses,PRKAG2,1270 nM
NS(=O)(=O)c1cccc(-c2cc3ccncc3cc2OCc2ccccc2)c1 [GSK980961A],potency estimated from few doses,SIK2,1600 nM
Lestaurtinib,potency estimated from few doses,DJA1,1330 nM
same,potency estimated from few doses,PIK3CG,1570 nM
same,potency estimated from few doses,PIM1,860 nM
